Laboratory results taken from the OligoGym collection.

Each sequence was assayed against PYROXD1 (assay: pooled miR-30 sensor sort-seq; sequence = guide strand). Settings: shRNA.
Note: reference of the scale not given here.

| Sequence | sensor-assay potency score (higher = more potent) |
| --- | --- |
| TTTAGCTTTAGTAAGCTGTTTC | -0.591 |
| TTATCTGCTTTAGATTTGCTTC | -0.93 |
| TTGATTGTTCTTCAACATCGAA | -0.89 |
| TAGATTTGCTTCTAGCTTCCTT | 0.523 |
| TAACTCAATACAGTCATTCATT | -0.8 |
| TAGAGTCTCCTGAACTCGCTGC | 0.751 |
| TTTAAAGTAAAATACAACCGAT | -0.96 |
| TGATTGTTCTTCAACATCGAAT | -0.94 |

These sequences were tested against QSER1 in the same assay as above. Settings: shRNA.

| Sequence | sensor-assay potency score (higher = more potent) |
| --- | --- |
| TTTCTTGATGCTGATAACCATC | -1.25 |
| TATAAGTTGATTCTTGAGCATT | -1.01 |
| TTTATCAGAAGTAGCATCCAAA | -0.195 |
| TATTTGATCGTGCTGTTCCTGG | -0.0695 |
| TTGAATAACATGACCTTCCATC | -0.458 |
| TTTAATAACACTACATTCTCGA | 0.61 |
| TTGAACTGTAGGCTTGAGGAGT | -0.462 |
| TACAACTGTATTTTCTCTGGAT | 0.0285 |
| TTGAATTTGATAGATAACTATG | -0.94 |
| TACTACTAGAAACAAACTCTTG | -0.942 |
| TAACTTGATCTTCAAGACGGGA | -1.26 |
| TTCATTATCAACTTTATCTGAT | 0.462 |

These sequences were tested against QSOX1 in the same assay as above. Settings: shRNA.

| Sequence | sensor-assay potency score (higher = more potent) |
| --- | --- |
| TAGCGCAGTCTCGGCAGCCGAA | -1.38 |
| TAAGCGGTATAGAAGGACCTGG | -0.156 |
| TTTGTGCTGGGACAGGTCCAGA | -1.47 |
| TACTCTTCGTTATTTCTCGCAA | -0.156 |
| TTGAAGAACCTCACAGTCGGGA | 0.0825 |
| TTGAAGTCTCTGCAGACTGCAC | -0.833 |
| TACATTTTGCCGAGCTGCCTGC | -0.913 |
| TATTTCTCGCAAAGAATCCATC | -1.27 |
| TTATTTCTCGCAAAGAATCCAT | -0.0879 |
| TTCCGGAACAGCAGGTAGCAAG | -1.46 |
| TTGTGGCTAGACCAGAGCCAGA | -1.92 |

These sequences were tested against RAB11A in the same assay as above. Settings: shRNA.

| Sequence | sensor-assay potency score (higher = more potent) |
| --- | --- |
| ATGAATAGGAACCACATTGTTG | -1.36 |
| TTCATCTGTAGGAACTGCCCTG | 0.239 |
| TTGTCTGAAAAGCAGCTTCTAC | -1.05 |
| TTATAGCTCGATATCGCTCTTG | -0.642 |
| TATAGCTCGATATCGCTCTTGC | 0.186 |
| TACATTTGTAGAGTCTAGGGCC | 0.146 |
| TATTGTTTTTCCATCAACCTGG | 0.22 |
| TTTCAATGAATGACAAACCATT | -1.27 |
| TTGCTTCTGAGAAACAATGCGG | -0.544 |
